Experimental data: PubChem BioAssay AID720706 (Broad Institute, 2013)
In all, about 350,000 compounds went through this assay and about 5,500 (1.6%) were called active.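 Rule for the calls: active = significant combined selectivity score with lowered wild-type GFP, culture density cut under 30%, mutant RFP and density less affected; inactive = any of these conditions unmet.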 Only a selection was taken, and actives are over-represented in it overall.

assay: reduced GFP signal of wild-type E. coli, primary screen, bacterial rRNA inhibitor project, GFP/RFP fluorescence, OD600, single point (AID 720706); settings: E. coli WT GFP vs humanized-ribosome RFP mutants, 24 h; GFP signal change (wild-type ribosome): stronger effect = lower value, DMSO median 0, no signal -100; OD600 change: measured here: OD600 growth, DMSO median 0, no signal -100; RFP signal change: measured here: RFP humanized mutant strains, DMSO median 0, no signal -100, concentration not given here

Compound | GFP signal change (wild-type ribosome) | OD600 change [%] | RFP signal change [%]
O=C(Nc1ccccc1Cl)Nc1cccc2cccnc12 | -27.2% (active) | -17.3 | -8.08
Cc1ccc(S(=O)(=O)N(C)C[C@@H]2Oc3c(NS(=O)(=O)c4ccc(F)cc4)cccc3C(=O)N([C@@H](C)CO)C[C@H]2C)cc1 | -1.93% (inactive) | 3.45 | 0.647
CO[C@@H]1CN(C)C(=O)c2ccc(NS(=O)(=O)c3ccc(Cl)cc3)cc2OC[C@@H](C)N(C)C[C@@H]1C | -0.718% (inactive) | 1.84 | -0.00025
COC(=O)c1c(C)cc(O)c(C)c1O | -0.355% (inactive) | 5.33 | 0.38
CC1CCN(C(=S)c2ccc(-c3ccc(Cl)cc3Cl)o2)CC1 | -16.5% (inactive) | -16.4 | -6.12
COc1ccc2c3c([nH]c2c1)[C@@H](CO)N(C(=O)C1CC1)CC31CCN(Cc2nccs2)CC1 | -6.7% (inactive) | -0.445 | -3.97
C[C@@H]1CN([C@H](C)CO)C(=O)c2cc(-c3cccc(F)c3)cnc2O[C@H]1CN(C)C(=O)Nc1ccccc1F | -2.5% (inactive) | -5.06 | -1.42
C[C@@H]1CN([C@H](C)CO)C(=O)c2cc(-c3ccncc3)cnc2O[C@H]1CN(C)C | -0.119% (inactive) | 3.91 | 0.159
COc1ccc(CCNC(=O)Cc2ccc(C)cc2)cc1OC | 1.64% (inactive) | 11.3 | -4.01
C=CCn1c(-c2ccccc2OCC)n[nH]c1=S | 3.63% (inactive) | 4.05 | 2.66
O=c1ccc2cc(S(=O)(=O)Nc3ccccc3F)ccc2o1 | 6.96% (inactive) | 12.1 | 8.39
C[C@H](CO)N1C[C@H](C)[C@@H](CN(C)C(=O)c2ccncc2)Oc2cc(/C=C/c3ccccc3)ccc2S1(=O)=O | -0.655% (inactive) | -10 | 0.748
Cc1ccc(C)c(NC(=O)c2ccc3nccnc3c2)c1 | 4.03% (inactive) | 7.77 | -0.371
O=C(/C=C/c1ccc2c(c1)OCCO2)c1ccc(O)cc1 | -19.8% (active) | -11.6 | 6.75
CC(=O)NC(c1ccccc1)c1nc(-c2cccc(C(C)C)c2)cs1 (centres undefined) | 2.35% (inactive) | -27.5 | 4.32
O=C(c1ccc(F)cc1)N1CC(=O)N2[C@H](CO)[C@H](c3ccc(-c4ccccc4F)cc3)[C@@H]2C1 | 0.409% (inactive) | -9.64 | 3.17
COc1ccc2c3c(n(C)c2c1)[C@@H](CO)N(C(=O)CN1CCOCC1)CC31CCN(Cc2ccncc2)CC1 | 1.45% (inactive) | 2.53 | -1.13
C[C@@H]1CN([C@H](C)CO)C(=O)c2cc(-c3ccc(F)cc3)cnc2O[C@@H]1CN(C)Cc1ccc(C(=O)O)cc1 | -4.64% (inactive) | 1.8 | -8.48
Cc1ccccc1-n1nc(SCC(=O)O)sc1=S | -0.028% (inactive) | 2.15 | 5.05
COc1ccc(S(=O)(=O)N[C@H]2CC[C@H](CCn3cc(C(C)C)nn3)O[C@@H]2CO)cc1 | 3.72% (inactive) | 10.4 | 1.37
C[C@@H]1CN([C@H](C)CO)C(=O)c2cc(NC(=O)Cn3cnnn3)ccc2O[C@@H]1CN(C)Cc1ccc(C(F)(F)F)cc1 | -1.05% (inactive) | -5.5 | -0.189

Compound | GFP signal change (wild-type ribosome) | OD600 change [%] | RFP signal change [%]
CC(C)NC(=O)N(C)C[C@H]1Oc2ccc(NS(C)(=O)=O)cc2C(=O)N(C)C[C@@H]1C | 2.01% (inactive) | 2.51 | -2.3
COc1ccc(C2=CN(Cc3ccccc3)C(c3ccc(OC)cc3)CC2=O)cc1 (centres undefined) | -23.8% (inactive) | -12.9 | 3.14
Cn1c(SCC(=O)c2cccs2)nnc1-c1ccco1 | 1.2% (inactive) | 2.27 | 0.555
Cc1cccc(Nc2nc(-c3ccccc3)cs2)n1 | -36.3% (active) | -28.1 | -6.26
C[C@H]1CCCCO[C@H](CN(C)Cc2ccccc2)[C@@H](C)CN([C@@H](C)CO)C(=O)c2cc(NS(C)(=O)=O)ccc2O1 | 2.67% (inactive) | 3.64 | -3.91
CCC(=O)N1CC(=O)N2[C@H](CO)[C@@H](c3ccc(-c4ccc(C(=O)N(C)C)cc4)cc3)[C@H]2C1 | 4.58% (inactive) | 2.18 | -2.34
O=C(Nc1cccc([N+](=O)[O-])c1)N1CCc2ccccc2C1 | -21.9% (active) | -13.6 | -7.36
COc1ccc(NC(=O)Nc2ccc3c(c2)C(=O)N([C@H](C)CO)C[C@H](C)[C@@H](CN(C)Cc2ccccc2)OCCCC[C@H](C)O3)cc1 | 2.43% (inactive) | -11 | 1.05
COc1ccc(OC)c(/C(C)=N\NC(=O)c2cc3cc(Cl)ccc3n2C)c1 | -24% (active) | -9.4 | -0.802
CC(=O)NC[C@@H]1[C@@H](c2ccccc2)[C@@H](CO)N1C(=O)Cc1cccnc1 | 1.93% (inactive) | 9.5 | -2.5
COc1ccccc1NS(=O)(=O)c1ccc(C(=O)N2CCN(c3ccccc3O)CC2)cc1 | -1.32% (inactive) | -2.56 | -0.007
Cc1ccc(C(=O)OCC(=O)N2CC(C)CC(C)C2)cc1S(=O)(=O)N1CCCCC1 (centres undefined) | -26.5% (inactive) | -33.2 | -6.95
Cc1ccc(-c2ccc([C@H]3[C@H]4CN(S(=O)(=O)c5cccc(F)c5)CC(=O)N4[C@H]3CO)cc2)cc1 | 1.77% (inactive) | 8.11 | -0.692
O=C(CCc1ccccc1)Nc1ncc([N+](=O)[O-])s1 | -42.5% (active) | -20.7 | 2.67
CCC(=O)N(C)C[C@@H]1Oc2ncc(-c3ccccc3OC)cc2C(=O)N([C@@H](C)CO)C[C@@H]1C | -1.63% (inactive) | 0.66 | 1.16
COc1ccc(NC(=O)Nc2ccc3c(c2)C(=O)N([C@@H](C)CO)C[C@@H](C)[C@@H](CN(C)Cc2ccncc2)OCCCC[C@@H](C)O3)cc1 | -3.01% (inactive) | -5.38 | 9.15
Cc1ccc(N2C(=O)SC(N(CC(=O)O)c3ccc(C)cc3)C2=O)cc1 (centres undefined) | -19.1% (active) | -12.3 | 8.05
O=C(C[C@H]1CC[C@H]2[C@@H](COC[C@@H](O)CN2S(=O)(=O)c2ccc(Cl)cc2)O1)NCCN1CCCCC1 | 0.039% (inactive) | 1.47 | -0.478
Cc1ccccc1-c1cc(C(=O)NCC2CC2)n(CC2CC(c3cccnc3)=NO2)n1 (centres undefined) | -8.08% (inactive) | -3.34 | -12
CC1CCCCC12NC(=O)N(CC(=O)OCc1c(F)cccc1Cl)C2=O (centres undefined) | -24.1% (active) | -16.3 | 0.314
COc1ccc(S(=O)(=O)N[C@@H]2CC[C@@H](CC(=O)N3CCC(Cc4ccccc4)CC3)O[C@@H]2CO)cc1 | 8.03% (inactive) | -22.7 | 10.2

Compound | GFP signal change (wild-type ribosome) | OD600 change [%] | RFP signal change [%]
COc1cccc(-c2coc3cc4oc(=O)c(CC(=O)O)c(C)c4cc23)c1 | -25.9% (inactive) | -55.2 | -6.38
CN(C)c1nc(=Nc2cccc(Cl)c2)ss1 | -20.6% (active) | -16.1 | 6.27
S=C(NNC(=S)NC1CC2C=CC1C2)NC1CC2C=CC1C2 (centres undefined) | -47.5% (active) | -15.1 | -13.4
C[C@H]1CCCCO[C@H](CN(C)S(=O)(=O)c2ccc(Cl)cc2)[C@@H](C)CN([C@@H](C)CO)C(=O)c2cc(NC(=O)Nc3ccc4c(c3)OCO4)ccc2O1 | 2.33% (inactive) | 1.85 | -3.19
CO[C@@H]1CN(C)C(=O)c2cc(NS(=O)(=O)c3ccccc3)ccc2OC[C@@H](C)N(C(=O)NC(C)C)C[C@@H]1C | 1.8% (inactive) | -5.96 | -2.55
Cc1noc(C)c1S(=O)(=O)Nc1ccc2c(c1)C(=O)N([C@@H](C)CO)C[C@@H](C)[C@@H](CN(C)C)O2 | 5.72% (inactive) | -2.97 | -0.906
COc1ccc2c3c(n(C)c2c1)[C@@H](CO)NCC31CCN(CC2CC2)CC1 | 8.18% (inactive) | 22.6 | -3.19
CS(=O)(=O)Nc1ccc2c(c1)[C@@H]1C[C@H](CC(=O)NCc3ccccn3)O[C@@H](CO)[C@@H]1O2 | 2.36% (inactive) | -0.375 | 1.41
CCCC#Cc1ccc([C@H]2[C@@H](CO)N3CCCCN(S(=O)(=O)Cc4ccccc4)C[C@H]23)cc1 | -54.1% (inactive) | -75.8 | -7.77
OC[C@@H]1CN(Cc2cccs2)C[C@H](n2cnc3c(NC4CCCC4)ncnc32)O1 | -2.42% (inactive) | -4.54 | 4.82
c1ccc(C(=NNc2nc3ccccc3s2)c2ccccn2)cc1 | -3.87% (inactive) | -7.96 | 1.5
COc1ccc2c3c(n(C)c2c1)[C@@H](CO)N(S(C)(=O)=O)CC31CCN(C(=O)C2CCC2)CC1 | -4.54% (inactive) | -7.74 | -2.66
Clc1ccc(C[n+]2cc(-c3ccccc3)n3c2CCC3)cc1 | 2.79% (inactive) | -1.72 | -0.921
CCOc1ccc(-c2cc(C(=O)N/N=C/c3ccc(O)cc3)c3ccccc3n2)cc1 | 12.1% (inactive) | 6.6 | 2.19
O=C(Nc1ccc(C(F)(F)F)cc1)c1cccc(-n2cnnn2)c1 | -24.6% (active) | -17.2 | -9.02
COc1ccc(C(=O)CC(=O)c2ccc(C)cc2)c(O)c1 | -49% (inactive) | -75.2 | -24.9
CC(C)NC(=O)Nc1cccc2c1O[C@@H](CN(C)C(=O)NC(C)C)[C@@H](C)CN(C)C2=O | -0.63% (inactive) | -5.7 | -0.789
C[C@@H]1CN(C)C(=O)c2cccc(N(C)C)c2O[C@H]1CN(C)S(C)(=O)=O | 0.02% (inactive) | -2.43 | -4.17
CCOC(=O)N1CCN(C(=O)c2cc3c(-c4ccc(Cl)cc4)nn(C)c3s2)CC1 | -22.9% (active) | -10.6 | -5.96
Cc1noc(C)c1NC(=O)Nc1ccc2c(c1)C(=O)N([C@H](C)CO)C[C@@H](C)[C@H](CN(C)Cc1ccncc1)O2 | 0.165% (inactive) | 5.53 | -0.035
CCCNC(=O)N1CC2(C1)CN(Cc1cccc(F)c1)[C@@H](CO)c1[nH]c3cc(OC)ccc3c12 | 0.104% (inactive) | 3.77 | 0.338
